PubChem BioAssay (NCATS)
Inconclusive results are not listed. Where a call stands in place of a potency, no number is given. Calls of active or inactive are those of the source. Calls follow the shape of the dose curve; as a rule, active = well fitted curve in the direction sought with a large enough effect; inconclusive = small, poorly fitted or top-dose-only effect, or another doubt; inactive = no such curve, though single readings can be large; an effect the other way counts as inactive or inconclusive.

target: Aldehyde dehydrogenase, mitochondrial (Homo sapiens) (UniProt P05091); test: qHTS for Inhibitors of the Aldehyde Dehydrogenase Family (ALDH2) Primary screen (AID 2061308); settings: ALDH2 enzyme inhibition qHTS, 1536-well; series mostly up to 56 µM; also: nearly all actives have a fitted effect of over 55% in size

Structure (SMILES)	Potency	activity change, negative = inhibition
CC1=CC(=O)[C@@H](O)[C@@]2(C)C1C[C@H]1OC(=O)[C@H](O)[C@@]3(O)[C@@H](C)[C@@H](O)[C@H](O)C2[C@@]13C (some centres undefined)	inactive	–
COc1ccc2c3c([nH]c2c1)C(C=C(C)C)N1C(=O)C2CCCN2C(=O)C1C3 (centres undefined)	inactive	–
OCc1nnc2n1-c1ccc(Cl)cc1C(c1ccccc1Cl)=NC2	inactive	–
CC(=O)OC[C@]12C[C@H](O)C(C)=C[C@H]1O[C@@H]1[C@H](O)[C@@H](OC(C)=O)[C@@]2(C)[C@]12CO2	inactive	–
CC1=CC2/C=C(\C)CCC(O)C(O)/C=C/C(=O)OC23C(=O)NC(CC(C)C)C3C1C (centres undefined)	inactive	–
O=C(O)c1ccnc2cc(C(OCCN3CCCCC3)c3ccccc3Cl)[nH]c12 (centres undefined)	inactive	–
CCCCCn1cc(C(=O)c2cccc3ccccc23)c2ccccc21	inactive	–
Cc1c(N2C(=O)[C@@H]3[C@H](O)CCN3C2=O)ccc(C#N)c1Cl	inactive	–
CC(=O)OC[C@]12C[C@H](OC(C)=O)C(C)=C[C@H]1O[C@@H]1[C@H](O)[C@@H](O)[C@@]2(C)[C@]12CO2	inactive	–
CC1=C[C@H]2O[C@@H]3[C@H](O)[C@@H](O)[C@](C)([C@@]2(CO)C[C@@H]1O)[C@]31CO1	inactive	–
CO[C@H]1C[C@H](O[C@H]2CC[C@]3(C=O)[C@H]4CC[C@]5(C)[C@@H](C6=CC(=O)OC6)CC[C@]5(O)[C@@H]4CC[C@]3(O)C2)O[C@H](C)[C@H]1O	inactive	–
C[C@H](CCC(=O)O)C[C@H](C)C[C@H](C)C(=O)/C=C(\O)[C@H](C)C[C@H](C)C/C=C/[C@@H](C)[C@@H](O)[C@@H](C)[C@@H](O)C[C@@H]1CC[C@@](C)([C@H]2CC[C@@](C)([C@@H](C)O)O2)O1	inactive	–
C=CC/C=C\C/C=C\CCCCCCCc1cc(O)cc(O)c1	inactive	–
C=C1C(=O)OC2/C=C(\COO)CC/C=C(\COC(C)=O)CC(OC(=O)C(C)CC)C12 (centres undefined)	inactive	–
O=C(O)CCCCCCNC1c2ccccc2CCc2ccccc21	inactive	–
C[C@@]12C[C@@H](c3ccoc3)OC(=O)C1CC[C@]1(C)[C@H]2[C@H]2C=C[C@]1(O)C(=O)O2 (some centres undefined)	inactive	–
CC(=O)C1CCC2C3CCC4C[C@@H](O)CCC4(C)C3CCC12C (some centres undefined)	inactive	–
COC(=O)C1=COC(C)C2CN3CCC4(C(=O)Nc5ccccc54)C3CC12 (centres undefined)	inactive	–
COc1cc2c(cc1OC)[C@@]13CCN4CC5=CCO[C@H]6CC(=O)N2[C@H]1[C@H]6[C@H]5C[C@H]43	inactive	–
CC1=CC(=O)[C@@H](O)[C@]2(C)C3[C@@H](O)[C@@H]4OC(=O)[C@@H]([C@H]4C)[C@]3(C)C(=O)C[C@@H]12 (some centres undefined)	inactive	–
C/C=C(\C)C(O)C(C)/C=C(C)/C=C/C/C(C)=C/Cc1nc(OC)c(OC)c(O[C@@H]2O[C@@H](C)[C@H](O)[C@@H](O)[C@H]2O)c1C (some centres undefined)	inactive	–
CN1CCc2cc3c(cc2C1C1OC(=O)c2c1ccc1c2OCO1)OCO3 (centres undefined)	inactive	–
C=CC(C)(O)CC/C=C(\C)C(=O)O[C@H]1[C@H](O)[C@@H](CO)O[C@@H](OC(=O)[C@]23CCC(C)(C)CC2C2=CCC4[C@@]5(C)CC[C@H](O[C@@H]6O[C@H](CO[C@@H]7OC[C@H](O)[C@H](O)[C@H]7O[C@@H]7OC[C@@H](O)[C@H](O)[C@H]7O)[C@@H](O)[C@H](O)[C@H]6O)C(C)(C)C5CC[C@@]4(C)[C@]2(C)CC3)[C@@H]1OC1OC(C)C(O[C@@H]2OC[C@@H](O)[C@H](O[C@@H]3OC[C@@H](O)[C@H](O)[C@H]3O)[C@H]2O)C(O)C1O (some centres undefined)	–	12% [at 11.2 µM] (inactive)
CCOc1ccc(Oc2ccc(OCc3cc(F)ccc3F)cc2)c(N)c1	inactive	–
C[C@@H]1CCC2[C@@H](C)C(=O)OC3O[C@@]4(C)CCC1[C@]32OO4 (some centres undefined)	inactive	–
CC[C@H]1C[C@H]2[C@@H]3CCC4=CC(=O)CC[C@@H]4[C@H]3CC[C@]2(C)[C@H]1O	inactive	–
CC(C)(O)[C@H]1O[C@H]2CC[C@@]3(C)[C@@](O)(CC[C@H]4Cc5c([nH]c6ccccc56)[C@@]43C)C2=CC1=O	inactive	–
C[C@@H]1O[C@@H](O[C@H]2CC[C@@]3(C)C(CC[C@@H]4C3CC[C@]3(C)[C@@H](C5=CC(=O)OC5)CC[C@]43O)C2)[C@H](O)[C@H](O)[C@H]1O (some centres undefined)	inactive	–
CN1CCC2=C(C1)c1ccccc1Cc1ccccc12	inactive	–

target: Retinaldehyde dehydrogenase 3 (Homo sapiens) (UniProt P47895); test: qHTS for Inhibitors of the Aldehyde Dehydrogenase Family (ALDH1A3) Primary screen (AID 2061315); settings: ALDH inhibition qHTS; series mostly up to 56 µM

Structure (SMILES)	Potency	activity change, negative = inhibition
O=C1N[C@@H](Cc2ccccc2)CN2CCCC[C@@H]12	inactive	–
CC(=O)OC[C@]12[C@H](OC(C)=O)C(=O)[C@@H]3[C@@H](O)[C@@]14O[C@@]3(C)COC(=O)c1cccnc1[C@@H](C)[C@H](C)C(=O)O[C@@H]([C@H](OC(C)=O)[C@@H]2OC(C)=O)[C@]4(C)O	inactive	–
CCCC[N+]1(C)[C@@H]2CC(OC(=O)[C@H](CO)c3ccccc3)C[C@H]1[C@@H]1O[C@@H]12 (some centres undefined)	inactive	–
CC(C)(C)NC[C@H](O)c1ccc(O)cc1Cl	inactive	–
CCCCC1C(=O)NC(=O)N(C2CCCCC2)C1=O (centres undefined)	inactive	–
C[C@H]1O[C@@H](O[C@H]2[C@@H](O)C[C@H](O[C@H]3[C@@H](O)C[C@H](O[C@H]4CC[C@@]5(C)[C@H](CC[C@@H]6[C@@H]5CC[C@]5(C)[C@@H](C7=CC(=O)OC7)CC[C@]65O)C4)O[C@@H]3C)O[C@@H]2C)C[C@H](O)[C@@H]1O	inactive	–
CC1CCCC(=O)CCC/C=C/c2cc(O)cc(O)c2C(=O)O1 (centres undefined)	inactive	–
CN1C(=O)C(Cc2ccc3ccccc3c2)N=C(c2ccc(O)cc2)c2cc(Cl)ccc21 (centres undefined)	inactive	–
C[C@H]1C(=O)O[C@H]2[C@H](O)[C@]34C5OC(=O)[C@]3(O[C@@H]3OC(=O)[C@H](O)C34[C@H](C(C)(C)C)[C@H]5O)C12O (some centres undefined)	inactive	–
C=C1[C@@H](C)[C@H]2[C@H](Cc3ccccc3)NC(=O)[C@]23[C@H](OC(C)=O)/C=C/[C@](C)(O)C(=O)[C@@H](C)C/C=C/[C@H]3[C@@H]1O	inactive	–
C[C@]12CC[C@H](O)C[C@@H]1CC[C@@H]1[C@@H]2CC[C@]2(C)[C@@H](C3=CC(=O)OC3)CC[C@]12O	inactive	–
CC1=CC(=O)[C@@H](O)[C@@]2(C)C1C[C@H]1OC(=O)[C@H](O)[C@@]3(O)[C@@H](C)[C@@H](O)[C@H](O)C2[C@@]13C (some centres undefined)	inactive	–
COc1ccc2c3c([nH]c2c1)C(C=C(C)C)N1C(=O)C2CCCN2C(=O)C1C3 (centres undefined)	inactive	–
OCc1nnc2n1-c1ccc(Cl)cc1C(c1ccccc1Cl)=NC2	inactive	–
CC(=O)OC[C@]12C[C@H](O)C(C)=C[C@H]1O[C@@H]1[C@H](O)[C@@H](OC(C)=O)[C@@]2(C)[C@]12CO2	inactive	–
CC1=CC2/C=C(\C)CCC(O)C(O)/C=C/C(=O)OC23C(=O)NC(CC(C)C)C3C1C (centres undefined)	inactive	–
O=C(O)c1ccnc2cc(C(OCCN3CCCCC3)c3ccccc3Cl)[nH]c12 (centres undefined)	inactive	–
CCCCCn1cc(C(=O)c2cccc3ccccc23)c2ccccc21	inactive	–

Structure (SMILES)	Potency	activity change, negative = inhibition
Cc1c(N2C(=O)[C@@H]3[C@H](O)CCN3C2=O)ccc(C#N)c1Cl	inactive	–
CC(=O)OC[C@]12C[C@H](OC(C)=O)C(C)=C[C@H]1O[C@@H]1[C@H](O)[C@@H](O)[C@@]2(C)[C@]12CO2	inactive	–
CC1=C[C@H]2O[C@@H]3[C@H](O)[C@@H](O)[C@](C)([C@@]2(CO)C[C@@H]1O)[C@]31CO1	inactive	–
CO[C@H]1C[C@H](O[C@H]2CC[C@]3(C=O)[C@H]4CC[C@]5(C)[C@@H](C6=CC(=O)OC6)CC[C@]5(O)[C@@H]4CC[C@]3(O)C2)O[C@H](C)[C@H]1O	inactive	–
C[C@H](CCC(=O)O)C[C@H](C)C[C@H](C)C(=O)/C=C(\O)[C@H](C)C[C@H](C)C/C=C/[C@@H](C)[C@@H](O)[C@@H](C)[C@@H](O)C[C@@H]1CC[C@@](C)([C@H]2CC[C@@](C)([C@@H](C)O)O2)O1	inactive	–
C=CC/C=C\C/C=C\CCCCCCCc1cc(O)cc(O)c1	inactive	–
C=C1C(=O)OC2/C=C(\COO)CC/C=C(\COC(C)=O)CC(OC(=O)C(C)CC)C12 (centres undefined)	inactive	–
O=C(O)CCCCCCNC1c2ccccc2CCc2ccccc21	inactive	–
C[C@@]12C[C@@H](c3ccoc3)OC(=O)C1CC[C@]1(C)[C@H]2[C@H]2C=C[C@]1(O)C(=O)O2 (some centres undefined)	inactive	–
CC(=O)C1CCC2C3CCC4C[C@@H](O)CCC4(C)C3CCC12C (some centres undefined)	inactive	–
COC(=O)C1=COC(C)C2CN3CCC4(C(=O)Nc5ccccc54)C3CC12 (centres undefined)	inactive	–
COc1cc2c(cc1OC)[C@@]13CCN4CC5=CCO[C@H]6CC(=O)N2[C@H]1[C@H]6[C@H]5C[C@H]43	inactive	–
CC1=CC(=O)[C@@H](O)[C@]2(C)C3[C@@H](O)[C@@H]4OC(=O)[C@@H]([C@H]4C)[C@]3(C)C(=O)C[C@@H]12 (some centres undefined)	inactive	–
C/C=C(\C)C(O)C(C)/C=C(C)/C=C/C/C(C)=C/Cc1nc(OC)c(OC)c(O[C@@H]2O[C@@H](C)[C@H](O)[C@@H](O)[C@H]2O)c1C (some centres undefined)	inactive	–
CN1CCc2cc3c(cc2C1C1OC(=O)c2c1ccc1c2OCO1)OCO3 (centres undefined)	inactive	–
C=CC(C)(O)CC/C=C(\C)C(=O)O[C@H]1[C@H](O)[C@@H](CO)O[C@@H](OC(=O)[C@]23CCC(C)(C)CC2C2=CCC4[C@@]5(C)CC[C@H](O[C@@H]6O[C@H](CO[C@@H]7OC[C@H](O)[C@H](O)[C@H]7O[C@@H]7OC[C@@H](O)[C@H](O)[C@H]7O)[C@@H](O)[C@H](O)[C@H]6O)C(C)(C)C5CC[C@@]4(C)[C@]2(C)CC3)[C@@H]1OC1OC(C)C(O[C@@H]2OC[C@@H](O)[C@H](O[C@@H]3OC[C@@H](O)[C@H](O)[C@H]3O)[C@H]2O)C(O)C1O (some centres undefined)	–	3.26% [at 11.2 µM] (inactive)
CCOc1ccc(Oc2ccc(OCc3cc(F)ccc3F)cc2)c(N)c1	inactive	–
